Results published in the supplement of paper PMC11732987, “Enantioselective OTUD7B fragment discovery through chemoproteomics screening and high-throughput optimisation” (Communications Chemistry, 2025).

What was measured:
Test in all cases: log2 ratio of Biotin-Ahx-Ub-VS probe labelling (fragment/DMSO); higher = less target engagement (more negative = stronger competition), active = hit call of the paper (q ≤ 0.05, log2 ratio ≤ -1)
Details in all cases: compound concentration: 200 uM; treatment time: 3 h
[1] = target: USP34 (UniProt Q70CQ2)
Chain of USP34 (Q70CQ2 whole entry, the tested form may be a part): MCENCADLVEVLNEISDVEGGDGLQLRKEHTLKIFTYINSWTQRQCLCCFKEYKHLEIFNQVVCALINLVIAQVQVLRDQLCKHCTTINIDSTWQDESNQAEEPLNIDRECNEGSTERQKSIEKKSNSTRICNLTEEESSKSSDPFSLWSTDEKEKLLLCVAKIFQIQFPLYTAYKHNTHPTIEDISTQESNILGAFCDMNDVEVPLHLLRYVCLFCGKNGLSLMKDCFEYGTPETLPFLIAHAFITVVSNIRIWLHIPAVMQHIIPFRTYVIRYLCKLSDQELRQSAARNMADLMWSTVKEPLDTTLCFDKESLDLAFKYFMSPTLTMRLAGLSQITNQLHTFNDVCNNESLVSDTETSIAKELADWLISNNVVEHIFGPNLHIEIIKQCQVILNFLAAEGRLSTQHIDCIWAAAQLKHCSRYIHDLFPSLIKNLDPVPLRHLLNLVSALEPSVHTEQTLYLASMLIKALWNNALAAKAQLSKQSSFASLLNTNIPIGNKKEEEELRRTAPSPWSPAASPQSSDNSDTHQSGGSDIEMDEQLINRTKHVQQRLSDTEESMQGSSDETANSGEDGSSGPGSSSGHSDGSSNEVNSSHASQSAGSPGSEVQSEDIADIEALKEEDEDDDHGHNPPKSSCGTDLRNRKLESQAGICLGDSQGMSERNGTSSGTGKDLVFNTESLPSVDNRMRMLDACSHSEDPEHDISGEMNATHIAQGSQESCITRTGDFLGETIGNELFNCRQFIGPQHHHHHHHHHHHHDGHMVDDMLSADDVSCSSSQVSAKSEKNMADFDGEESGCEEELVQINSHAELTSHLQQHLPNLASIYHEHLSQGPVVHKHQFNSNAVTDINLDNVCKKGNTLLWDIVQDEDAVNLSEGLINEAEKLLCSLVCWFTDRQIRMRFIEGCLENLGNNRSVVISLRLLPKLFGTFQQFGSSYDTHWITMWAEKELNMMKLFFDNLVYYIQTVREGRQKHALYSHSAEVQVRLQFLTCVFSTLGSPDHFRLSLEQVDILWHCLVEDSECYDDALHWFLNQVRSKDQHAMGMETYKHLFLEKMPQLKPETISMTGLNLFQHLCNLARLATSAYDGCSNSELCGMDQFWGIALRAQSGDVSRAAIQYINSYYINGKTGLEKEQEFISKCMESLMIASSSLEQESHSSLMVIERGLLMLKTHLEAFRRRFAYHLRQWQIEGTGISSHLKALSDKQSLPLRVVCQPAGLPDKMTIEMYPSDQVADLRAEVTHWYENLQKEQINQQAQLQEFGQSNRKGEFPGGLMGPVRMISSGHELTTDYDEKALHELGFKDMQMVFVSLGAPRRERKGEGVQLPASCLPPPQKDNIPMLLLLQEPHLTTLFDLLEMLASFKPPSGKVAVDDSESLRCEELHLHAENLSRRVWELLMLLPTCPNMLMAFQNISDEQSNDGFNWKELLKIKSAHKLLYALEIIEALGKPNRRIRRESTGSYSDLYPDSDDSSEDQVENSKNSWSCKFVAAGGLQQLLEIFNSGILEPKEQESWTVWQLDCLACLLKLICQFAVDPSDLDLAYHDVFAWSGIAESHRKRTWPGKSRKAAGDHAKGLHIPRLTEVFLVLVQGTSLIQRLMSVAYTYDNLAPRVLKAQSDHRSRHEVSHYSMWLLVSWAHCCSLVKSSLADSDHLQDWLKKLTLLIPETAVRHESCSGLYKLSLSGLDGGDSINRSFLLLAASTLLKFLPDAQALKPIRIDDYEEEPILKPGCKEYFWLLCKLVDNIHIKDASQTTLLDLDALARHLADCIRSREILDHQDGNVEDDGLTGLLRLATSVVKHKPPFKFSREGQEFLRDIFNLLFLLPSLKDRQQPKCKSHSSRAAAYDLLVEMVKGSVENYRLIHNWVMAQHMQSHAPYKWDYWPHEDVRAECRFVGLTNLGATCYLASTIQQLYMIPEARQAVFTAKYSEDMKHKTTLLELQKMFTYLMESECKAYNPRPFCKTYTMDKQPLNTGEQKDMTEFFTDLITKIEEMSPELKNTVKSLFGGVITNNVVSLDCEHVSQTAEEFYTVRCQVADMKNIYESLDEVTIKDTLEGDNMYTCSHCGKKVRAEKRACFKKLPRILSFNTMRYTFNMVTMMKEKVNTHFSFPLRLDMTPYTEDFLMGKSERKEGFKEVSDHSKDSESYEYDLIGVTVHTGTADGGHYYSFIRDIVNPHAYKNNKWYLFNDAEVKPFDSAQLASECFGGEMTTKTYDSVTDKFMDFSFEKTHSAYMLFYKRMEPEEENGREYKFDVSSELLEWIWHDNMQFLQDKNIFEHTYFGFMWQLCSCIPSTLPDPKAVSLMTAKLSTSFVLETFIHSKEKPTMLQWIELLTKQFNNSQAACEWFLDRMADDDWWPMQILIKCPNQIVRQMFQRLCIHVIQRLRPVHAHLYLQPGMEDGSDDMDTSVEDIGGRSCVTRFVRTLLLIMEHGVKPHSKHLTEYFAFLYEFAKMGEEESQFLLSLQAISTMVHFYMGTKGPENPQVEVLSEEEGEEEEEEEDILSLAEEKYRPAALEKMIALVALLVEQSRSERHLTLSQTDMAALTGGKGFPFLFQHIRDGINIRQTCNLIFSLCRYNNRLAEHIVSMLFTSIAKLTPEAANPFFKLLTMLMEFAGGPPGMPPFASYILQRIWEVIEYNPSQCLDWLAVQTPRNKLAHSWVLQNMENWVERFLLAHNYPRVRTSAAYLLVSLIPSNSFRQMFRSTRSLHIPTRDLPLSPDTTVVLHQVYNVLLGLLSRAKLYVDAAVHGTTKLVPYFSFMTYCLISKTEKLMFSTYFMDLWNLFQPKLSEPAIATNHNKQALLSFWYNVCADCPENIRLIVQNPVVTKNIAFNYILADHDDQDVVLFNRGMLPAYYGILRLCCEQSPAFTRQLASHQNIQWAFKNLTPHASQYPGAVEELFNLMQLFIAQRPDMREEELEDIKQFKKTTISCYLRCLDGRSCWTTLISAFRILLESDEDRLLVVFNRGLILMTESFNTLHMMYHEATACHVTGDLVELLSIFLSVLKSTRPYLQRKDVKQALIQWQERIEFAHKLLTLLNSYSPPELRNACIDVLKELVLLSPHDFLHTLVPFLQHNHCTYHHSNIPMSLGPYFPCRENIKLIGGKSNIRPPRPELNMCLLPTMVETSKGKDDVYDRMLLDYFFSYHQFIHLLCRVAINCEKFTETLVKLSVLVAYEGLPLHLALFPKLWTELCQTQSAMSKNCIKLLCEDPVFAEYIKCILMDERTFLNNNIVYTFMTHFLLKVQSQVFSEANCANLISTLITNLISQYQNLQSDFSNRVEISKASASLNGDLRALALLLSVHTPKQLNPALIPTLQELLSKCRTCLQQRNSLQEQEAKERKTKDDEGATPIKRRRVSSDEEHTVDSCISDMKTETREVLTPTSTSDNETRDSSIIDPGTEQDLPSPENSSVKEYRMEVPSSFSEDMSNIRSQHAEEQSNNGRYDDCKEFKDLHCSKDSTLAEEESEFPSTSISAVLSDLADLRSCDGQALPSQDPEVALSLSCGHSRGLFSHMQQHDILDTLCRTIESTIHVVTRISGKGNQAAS
In short: (§1)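 Fragment (200 µM) or vehicle was incubated for 3 h with triplicate HEK293T lysate samples of 495 µg, which were then treated with Biotin-Ahx-Ub-VS at 0.5 µM final for 1 h. Labelled DUBs were enriched on NeutrAvidin, digested with LysC and trypsin, and analysed by diaPASEF LC-MS/MS. Values are average log2 fragment/vehicle ratios from an unpaired t-test on global-median-normalised Spectronaut label-free quantities, using proteins with ≥2 unique peptides.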

[2] = target: T1, USP36 (UniProt Q9P275)
T1 sequence (whole entry): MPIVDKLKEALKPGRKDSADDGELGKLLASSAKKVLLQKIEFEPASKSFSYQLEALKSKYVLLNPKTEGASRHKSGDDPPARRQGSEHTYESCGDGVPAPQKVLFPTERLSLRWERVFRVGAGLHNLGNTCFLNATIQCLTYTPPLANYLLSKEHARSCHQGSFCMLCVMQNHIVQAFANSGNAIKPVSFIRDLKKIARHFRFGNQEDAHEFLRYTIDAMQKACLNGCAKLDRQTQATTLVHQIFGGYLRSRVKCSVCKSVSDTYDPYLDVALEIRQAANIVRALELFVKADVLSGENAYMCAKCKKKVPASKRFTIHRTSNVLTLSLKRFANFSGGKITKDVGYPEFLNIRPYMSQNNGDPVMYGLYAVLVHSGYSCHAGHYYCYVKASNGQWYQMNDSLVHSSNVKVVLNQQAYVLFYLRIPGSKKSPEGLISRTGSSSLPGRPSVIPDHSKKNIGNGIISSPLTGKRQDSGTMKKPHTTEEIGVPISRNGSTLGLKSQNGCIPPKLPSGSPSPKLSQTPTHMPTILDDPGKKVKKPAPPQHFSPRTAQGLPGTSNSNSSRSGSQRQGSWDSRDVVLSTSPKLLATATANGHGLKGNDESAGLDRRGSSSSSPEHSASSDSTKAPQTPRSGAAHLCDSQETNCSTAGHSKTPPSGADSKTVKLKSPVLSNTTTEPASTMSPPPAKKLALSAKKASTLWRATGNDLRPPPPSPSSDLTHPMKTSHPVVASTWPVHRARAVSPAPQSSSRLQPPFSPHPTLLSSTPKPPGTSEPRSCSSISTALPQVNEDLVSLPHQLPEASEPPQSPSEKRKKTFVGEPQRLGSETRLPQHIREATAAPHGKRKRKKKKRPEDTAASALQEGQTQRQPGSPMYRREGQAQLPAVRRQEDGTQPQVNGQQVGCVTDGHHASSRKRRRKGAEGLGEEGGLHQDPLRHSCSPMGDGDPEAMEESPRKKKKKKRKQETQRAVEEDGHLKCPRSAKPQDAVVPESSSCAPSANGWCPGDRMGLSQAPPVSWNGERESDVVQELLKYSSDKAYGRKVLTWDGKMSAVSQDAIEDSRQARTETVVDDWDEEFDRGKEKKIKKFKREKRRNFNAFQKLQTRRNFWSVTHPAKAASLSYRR
In short: as §1

[3] = target: T2, USP38 (UniProt Q8NB14)
T2 sequence (whole entry): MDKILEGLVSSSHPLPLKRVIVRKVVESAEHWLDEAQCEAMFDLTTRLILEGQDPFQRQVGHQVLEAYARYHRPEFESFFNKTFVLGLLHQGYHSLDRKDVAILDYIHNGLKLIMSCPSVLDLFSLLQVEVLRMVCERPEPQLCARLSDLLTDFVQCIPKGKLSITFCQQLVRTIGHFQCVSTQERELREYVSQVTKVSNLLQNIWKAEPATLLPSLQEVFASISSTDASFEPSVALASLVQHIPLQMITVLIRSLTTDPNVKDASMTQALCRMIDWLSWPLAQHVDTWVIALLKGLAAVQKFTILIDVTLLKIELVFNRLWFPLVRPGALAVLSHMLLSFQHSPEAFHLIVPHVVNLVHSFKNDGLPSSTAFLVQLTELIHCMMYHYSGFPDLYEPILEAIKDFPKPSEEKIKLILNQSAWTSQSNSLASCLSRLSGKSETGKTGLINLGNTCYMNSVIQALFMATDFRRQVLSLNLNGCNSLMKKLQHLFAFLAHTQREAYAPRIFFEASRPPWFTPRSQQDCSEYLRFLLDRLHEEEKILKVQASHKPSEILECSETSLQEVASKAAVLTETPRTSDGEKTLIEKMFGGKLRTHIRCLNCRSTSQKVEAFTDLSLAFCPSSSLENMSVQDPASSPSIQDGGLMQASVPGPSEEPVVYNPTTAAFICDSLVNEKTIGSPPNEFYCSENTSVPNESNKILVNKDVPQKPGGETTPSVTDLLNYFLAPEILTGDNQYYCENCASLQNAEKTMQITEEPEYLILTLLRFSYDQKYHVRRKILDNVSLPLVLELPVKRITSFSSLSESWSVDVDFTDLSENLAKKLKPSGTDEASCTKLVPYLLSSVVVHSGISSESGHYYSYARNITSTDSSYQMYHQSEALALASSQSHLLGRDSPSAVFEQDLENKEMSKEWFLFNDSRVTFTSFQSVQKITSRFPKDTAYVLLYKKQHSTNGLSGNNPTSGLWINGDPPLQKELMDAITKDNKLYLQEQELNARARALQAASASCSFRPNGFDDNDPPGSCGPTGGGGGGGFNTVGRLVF
In short: as §1

[4] = target: T3, USP39 (UniProt Q53GS9)
T3 sequence (whole entry): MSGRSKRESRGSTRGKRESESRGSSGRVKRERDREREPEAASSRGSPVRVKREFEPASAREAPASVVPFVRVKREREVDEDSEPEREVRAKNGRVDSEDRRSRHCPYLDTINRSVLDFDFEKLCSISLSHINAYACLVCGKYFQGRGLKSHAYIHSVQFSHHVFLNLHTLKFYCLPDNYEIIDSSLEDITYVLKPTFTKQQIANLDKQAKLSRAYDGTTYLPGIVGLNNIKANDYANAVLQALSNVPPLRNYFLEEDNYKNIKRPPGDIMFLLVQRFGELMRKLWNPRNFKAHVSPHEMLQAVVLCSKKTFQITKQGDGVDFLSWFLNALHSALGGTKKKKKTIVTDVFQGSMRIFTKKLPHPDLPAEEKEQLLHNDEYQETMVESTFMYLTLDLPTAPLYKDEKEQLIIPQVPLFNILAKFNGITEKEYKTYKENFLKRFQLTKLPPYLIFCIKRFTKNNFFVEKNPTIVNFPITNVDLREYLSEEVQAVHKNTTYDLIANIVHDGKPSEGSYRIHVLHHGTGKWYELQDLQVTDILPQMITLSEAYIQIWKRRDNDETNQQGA
In short: as §1

[5] = target: T4, USP4 (UniProt Q13107)
T4 sequence (whole entry): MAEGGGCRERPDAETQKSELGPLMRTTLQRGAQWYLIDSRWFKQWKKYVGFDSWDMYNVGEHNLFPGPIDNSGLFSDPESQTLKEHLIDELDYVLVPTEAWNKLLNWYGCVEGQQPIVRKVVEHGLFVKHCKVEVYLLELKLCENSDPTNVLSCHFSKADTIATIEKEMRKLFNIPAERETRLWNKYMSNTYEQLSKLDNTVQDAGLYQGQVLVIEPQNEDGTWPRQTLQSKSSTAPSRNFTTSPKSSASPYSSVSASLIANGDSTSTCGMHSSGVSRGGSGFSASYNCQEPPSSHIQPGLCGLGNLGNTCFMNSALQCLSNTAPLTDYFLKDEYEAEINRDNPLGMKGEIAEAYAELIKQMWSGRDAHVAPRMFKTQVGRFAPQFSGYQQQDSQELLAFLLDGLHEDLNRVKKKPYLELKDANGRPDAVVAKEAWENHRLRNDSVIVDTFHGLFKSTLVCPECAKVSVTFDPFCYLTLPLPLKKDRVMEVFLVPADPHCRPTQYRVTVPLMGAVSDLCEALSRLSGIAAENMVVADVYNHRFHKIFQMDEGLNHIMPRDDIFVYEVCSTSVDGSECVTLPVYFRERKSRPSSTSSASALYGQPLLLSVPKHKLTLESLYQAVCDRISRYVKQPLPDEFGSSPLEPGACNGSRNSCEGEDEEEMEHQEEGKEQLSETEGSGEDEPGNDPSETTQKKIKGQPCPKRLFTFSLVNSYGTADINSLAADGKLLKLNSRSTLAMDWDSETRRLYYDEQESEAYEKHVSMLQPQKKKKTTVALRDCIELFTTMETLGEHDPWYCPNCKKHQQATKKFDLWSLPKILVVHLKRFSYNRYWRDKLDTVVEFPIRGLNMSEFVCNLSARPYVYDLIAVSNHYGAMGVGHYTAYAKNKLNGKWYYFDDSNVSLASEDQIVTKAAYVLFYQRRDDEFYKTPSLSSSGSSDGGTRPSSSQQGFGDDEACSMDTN
In short: as §1

Measured: log2 ratio of Biotin-Ahx-Ub-VS probe labelling

Cc1ccc(CNC(=O)CCl)nc1C.Cl
inactive: [1] -0.103 | [2] 0.158 | [3] 0.0543 | [4] 0.0861 | [5] 0.0382
